This is a sample that favours compounds with a hit; in the whole collection about 6.2% have one here.
HCMV inh: qHTS Assay for inhibitors of the human cytomegalovirus (HCMV) | HFF cells, HCMV-luciferase reporter, 72 h; hits give low values | hit rate 4.5% among 410,000 | AID 1259415, 2018 | activity change, negative = inhibition, % at 57.5 µM; in the data active means activity change below about -60%; inconclusive means no clear call, values can overlap the other calls; inactive means above about -39%
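Luciferase read-out from HCMV-luciferase-infected HFFs (MOI 1 PFU/cell) 72 h post infection at 37C; compounds added after 16 h cell attachment; activity normalized between buffer-only basal and Salinomycin (10uM) inhibitor controls.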
FMDV antiviral: High Throughput Screening for Foot and Mouth Disease Virus Antivirals. hit rate 1.2% among 410,000. FMDV antiviral cell-based qHTS. Potency, µM (top dose mostly 57.9 µM), without a hit: top-dose activity change, negative = inhibition, hits mostly inhibitors; calls by dose curve; tested in HEK293T cells; further: read-out not given here; potency means the concentration at half of the fitted maximal effect; nearly all actives have a fitted effect of over 45% in size
Marburg entry inh: qHTS for inhibitors of binding or entry into cells for Marburg Virus; Marburg virus pseudotyped entry inhibition, cell reporter; Potency, µM (titrated, usually from 37.8 µM), without a hit: top-dose activity change, negative = inhibition, hits mostly inhibitors; hit rate 1.8% among 300,000; calls by dose curve; tested in HEK293 cells; further: potency means the concentration at half of the fitted maximal effect
Lassa entry inh: qHTS for Inhibitors of binding or entry into cells for Lassa Virus; Lassa virus pseudotype entry inhibition, cell reporter; Potency, µM (series often up to 37.9 µM), inactives show at the top dose activity change, negative = inhibition, usual class: inhibitors; hit rate 1.2% among 300,000; calls by dose curve; tested in HEK293 cells; further: potency means the concentration at half of the fitted maximal effect; nearly all actives have a fitted effect of over 50% in size
Starred values were filed as active, the others as inactive; ? = inconclusive; nt = no result given; [ ] = dose if it differs, or a comment. On the % scale 0 is the no-effect control and ±100 the full control effect.

SMILES	HCMV inh	FMDV antiviral	Marburg entry inh	Lassa entry inh
O=c1ccn2c(n1)OC1CC2OC1COC(c1ccccc1)(c1ccccc1)c1ccccc1 (stereo unspecified)	-1.0	nt	nt	nt
CCOc1ccc(S(=O)(=O)N2CCN(Cc3nc4ccc(C)cc4o3)CC2)cc1	-9.5	?	nt	-17.2%[46.1 µM]
CC(=O)OCC#CCSc1nc2ccccc2n1C	50.6	0.0%	-1.8%	-1.1%
CSc1nc2ccc(NC(=O)c3ccco3)cc2s1	-15.6	-4.6%	?	-5.2%
c1ccc(CNc2ncnc3c2oc2ccccc23)nc1	70.1	26.3%	28.7%	?
COc1ccc(F)cc1-c1cc(NC=O)c2ncc(-c3cccc(C(=O)N(C)C)c3)n2c1	39.7	?	nt	nt
O=c1c(Cl)c(N2CCN(c3ccccc3)CC2)cnn1C12CC3CC(CC(C3)C1)C2	?	0.0%	?	?
Cc1ccc(-c2cc(-c3ccc(C)cc3)[n+](-c3ccc(C(=O)[O-])cc3)c(-c3ccc(C)cc3)c2)cc1	-17.0	0.0%	nt	nt
C[C@H]1CCCCO[C@@H](CN(C)CC2CC2)[C@@H](C)CN([C@@H](C)CO)C(=O)c2cc(NS(=O)(=O)c3ccccc3)ccc2O1	-27.1	nt	nt	nt
CC(C)n1c(O)c(/C=C2\C=NN=C2c2ccccc2)sc1=S	?	?	11.2µM*	?
CCOc1ccccc1CNC(=O)c1cnc2sc(N3CCCC3)nn2c1=O	-35.0	-15.9%	nt	6.9%[46.1 µM]
CCOC(=O)[C@]12Cc3c(cc(OC)c(OC)c3OC)[C@H]1N(CCC(=O)OC)C(=O)c1ccccc12	-108.4*	?	nt	nt
O=C(CNC(=O)c1cccs1)OCC(=O)c1ccc([N+](=O)[O-])cc1	-64.7*	5.6%	-24.1%[46.1 µM]	8.7%
COC(=O)[C@@]1(Cc2ccc(OC)cc2)[C@@H]2C(=CC(=O)[C@H]2CC(=O)C(=O)N2CCCC2)CN1C(=O)c1ccccc1	nt	15.8µM*	?	?
O=C(NNC(=O)c1ccccc1-c1ccccc1C(=O)O)c1ccccc1	-24.7	-4.1%	13.2%[46.1 µM]	-1.0%[46.1 µM]
Cc1cccc(OCCNC(=S)NC(=O)c2cncc(Br)c2)c1	-4.8	-26.1%	5.4%	-1.7%
CCCc1nc2ccccc2n2c(-c3cccc(C)c3)c3c(=O)n(C)c(=O)n(C)c3c12	13.8	?	?	?
COc1ccc(-n2sc3c(c2=S)-c2cc(OC)ccc2NC3(C)C)cc1	-68.0*	-10.2%	?	-18.6%
O=C(OCc1cc(=O)n2ccsc2n1)C1(c2ccccc2)CC1	-98.4*	-10.8%	nt	nt
COc1ccc(CNc2ncnc3c2[nH]c2ccccc23)cc1	-71.8*	?	?	?
COc1ccccc1N(CC(=O)N/N=C(\C)c1ccc(F)cc1)S(=O)(=O)c1ccccc1	-101.3*	-9.1%	0.1%	10.8%
CCOC(=O)C1(CCOc2ccccc2)CCN(Cc2ccc(C)s2)CC1	-82.0*	?	?	?
Cc1ccc(S(=O)(=O)NCCc2nnc3ccc(SCc4ccc(F)cc4)nn23)cc1	10.0	17.6%	nt	?
CC(NC(=O)Nc1cccc([N+](=O)[O-])c1)(C(F)(F)F)C(F)(F)F	-93.3*	?	?	?
FC(F)(F)C1=Nc2cccc3cccc(c23)N1	-13.3	15.8µM*	4.5%	?
SMILES	HCMV inh	FMDV antiviral	Marburg entry inh	Lassa entry inh
Cc1snc(SCc2ccc(Cl)cc2)c1C#N	-99.9*	20.2%	nt	nt
CC(C)c1nnc(NC(=O)CCC(=O)NCc2ccccc2Cl)s1	8.5	-5.7%	6.6%[46.1 µM]	-8.0%[46.1 µM]
Cc1cccc(N2CCN(C(=O)c3ccc4c(c3)N(Cc3ccccc3)C(=O)c3ccccc3S4(=O)=O)CC2C)c1 (stereo unspecified)	-34.4	-13.9%	?	?
Cc1cccc(CNC(=O)c2cnc3c(-c4cccc(C)c4)c(C)nn3c2C)c1	-34.3	-7.0%	nt	-14.7%[46.1 µM]
CCOc1ccc(/C=C2\C(=O)c3ccccc3OC2c2ccccc2)cc1 (stereo unspecified)	-99.0*	16.9%	-9.3%	?
Cc1ccc(C(=O)c2cc([N+](=O)[O-])ccc2N2CCCCC2)cc1	-85.4*	-23.4%	?	?
CC(=O)c1c(C(C)=O)c(C)n(-c2nc(-c3ccc(Br)cc3)c(C)s2)c1C	?	?	?	16.4µM*
COc1cc(C)ccc1Oc1ccc2c(-c3ccccc3)noc2n1	-19.5	nt	nt	nt
CC[C@@H](C)[C@H](CNC)NC[C@@H](Cc1cccc2ccccc12)NCCc1cccc(C(F)(F)F)c1	-99.1*	-68.6%	nt	nt
CC(=O)Nc1cccc(C(=O)/C=C/c2ccc(Br)cc2)c1	-71.4*	25.1µM*	14.6µM*	?
Cc1ccc(-n2c(=O)[nH]c3ncccc3c2=O)cc1	-25.3	-10.6%	nt	nt
Cc1ccc2nc(-c3cccc(Br)c3)c(Cc3ccsc3)n2c1	41.3	nt	nt	nt
O=C(Nc1nc(-c2cccs2)cs1)c1cccc(S(=O)(=O)N2CCCCC2)c1	105.0	-8.9%	?	-5.2%
CN1C/C(=C\c2ccc(N3CCOCC3)cc2)C(=O)/C(=C/c2ccc(N3CCOCC3)cc2)C1	?	?	?	1.6%
O=C1C(=O)N(Cc2cccnc2)[C@@H](c2ccccn2)/C1=C(\O)c1ccccc1	nt	nt	12.5%	nt
Cc1ccc(/C=N/N(Cc2ccccc2)c2ccccc2)o1	-16.7	-10.5%	nt	nt
COc1ccc(-c2cn(-c3ccc(Br)cc3)c3[n+]2CCS3)cc1	-90.2*	?	-25.4%	-4.6%
COc1ccccc1C(=O)Nc1ccc2nc(SCC(=O)N(C)c3ccccc3)sc2c1	-65.2*	?	?	?
N#Cc1c(Cl)nc2c(c1C#N)CCCC2	-74.8*	-23.1%	15.7%	8.6%
O=c1oc2ccccc2cc1-c1csc(Cc2nc(-c3ccc(Cl)cc3)cs2)n1	-96.1*	?	?	?
Cc1cccc(NC(=O)c2ccc(N(Cc3ccccc3)S(C)(=O)=O)cc2)c1	-66.0*	22.4µM*	nt	?
CCCCCn1c(=N)n(CC(O)COc2ccccc2OC)c2ccccc21 (stereo unspecified)	-37.4	?	?	?
O=C(NCc1ccc(Cl)cc1)N1CCN(S(=O)(=O)c2ccccc2)CC1	-66.6*	-5.9%	-15.7%[46.1 µM]	?
Cc1cccc(NC(=S)Nc2ccc(Oc3ccccc3)cc2)n1	-60.7*	-16.3%	?	-17.8%
CC(C)(C)c1ccc(/C=N/Nc2ccc(C(=O)O)cc2)cc1	-76.0*	7.08µM*	3.66µM*	2µM*
SMILES	HCMV inh	FMDV antiviral	Marburg entry inh	Lassa entry inh
O=C(COC(=O)c1cc([N+](=O)[O-])ccc1N1CCOCC1)Nc1ccc(Cl)cn1	-102.0*	-21.7%	?	-2.8%
COc1cccc(-n2c(SCC(=O)Nc3ccc4c(c3)CCC4)nc3ccccc3c2=O)c1	-70.3*	-14.6%	?	?
CCOc1cc2[nH]c(=O)n(CCCCCC(=O)NC(C)CC)c(=O)c2cc1OCC (stereo unspecified)	14.9	-9.8%	nt	24.0%[46.1 µM]
Cc1cccc(N/C=C/c2onc(C)c2[N+](=O)[O-])c1	119.5	69.1%	?	?
COc1ccc(-c2cc(C(=O)Nc3ccc(C(N)=O)cc3)c3ccccc3n2)cc1OC	-91.5*	-9.1%	?	-21.5%
O=S(=O)(c1ccc(NC(=S)NCc2ccco2)cc1)N1CCCC1	1.4	19.9%	6.5%	-0.7%
